# PubChem BioAssay AID1443 (Sanford-Burnham Center for Chemical Genomics, 2008)
# The whole screen tested about 220,000 compounds, of which about 880 (0.4%) were called active. The sample as a whole holds a higher share of actives than the screen did. A number with no mark means an inactive call.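 How the source made its calls: active means cell killing above 50% in the first pass at 4 µM, then a duplicate retest at 5 µM averaging 50% or more; inactive means the rest.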
# Experiment: PPC-1 cell viability loss under TRAIL – PPC-1 cells, ATPLite luminescence, uHTS, TRAIL potentiator project, primary screen (AID 1443);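 further: plate controls were cells with TRAIL plus DMSO for no effect and medium-only wells lacking cells for full effect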
# Settings: PPC-1 cells + TRAIL, active compounds read high; at 4 µM unless noted
row,Structure (SMILES),cell killing (% activity)
1,O=C(Nc1n[nH]c(C(F)(F)F)n1)c1cccs1,2.7%
2,CCN1CCC2(CC1)N=C(c1ccc(F)cc1)C(=S)N2C(=O)c1ccc(C)cc1,5.2%
3,Cc1ccc(C(=O)N/C(=C\c2ccco2)C(=O)NC2CCS(=O)(=O)C2)cc1 (stereo unspecified),9.8%
4,Nc1nc(NCC2CCCO2)nc(Nc2ccccc2F)c1[N+](=O)[O-] (stereo unspecified),2.1%
5,COC(C(=O)Nc1ccc(S(=O)(=O)Nc2ccc(C)c(C)c2)cc1)c1ccccc1 (stereo unspecified),19.1%
6,CS(=O)(=O)N(CC(=O)N/N=C/c1ccccn1)c1ccc(Oc2ccccc2)cc1,2.8%
7,CCc1ccccc1NC(=O)CSc1nnc(-c2ccncc2)o1,-4.8%
8,CCNC(=O)COC(=O)/C=C/c1c(C)nn(Cc2cccc(OC)c2)c1Cl,-7.2%
9,CS(=O)(=O)Nc1cccc(-c2cn3ccccc3n2)c1,4.6%
10,COc1cc(SC)ccc1C(=O)NCCOc1ccccc1Cl,9.8%
11,COc1ccc(C(=O)ON=C2c3ccccc3-c3ccccc32)cc1OC,8.6%
12,Cc1sc2nc(COC(=O)C(NC(=O)c3ccc(Cl)cc3Cl)C(C)C)[nH]c(=O)c2c1C (stereo unspecified),2.9%
13,COc1cccc(CNC(=O)CCC2CCCN(C(=O)c3cc(C)[nH]n3)C2)c1 (stereo unspecified),12.1%
14,O=C(/C=C/c1ccccc1)Oc1coc(CSc2ncccn2)cc1=O,5.1%
15,N=c1n(CCc2ccccc2)c2ccccc2n1Cc1ccccc1F,53.1% (active)
16,CN(Cc1ccccc1)Cc1ccccc1F,10.6%
17,Nc1ccccc1SC(C[N+](=O)[O-])c1ccccc1 (stereo unspecified),6.4%
18,CN1c2ccccc2-c2nc3ccccc3n2C1c1ccco1 (stereo unspecified),12%
19,CNC(=O)NC(=O)C(OC(=O)c1cccc(S(=O)(=O)N2CCCCC2)c1)c1ccccc1 (stereo unspecified),8.9%
20,O=C(NNC(=O)c1ccc(Cl)cc1Cl)c1cccs1,35.4%
21,Cc1ccsc1/C=N/Nc1ccc(Cl)nn1,-6.9%
22,CCOC(=O)c1nnn2c1nc(N1CCN(c3ccccc3)CC1)c1ccccc12,3.6%
23,O=C(/C=C\c1cn(-c2ccccc2)nc1-c1cccs1)N1CCOCC1,5.8%
24,c1c2c(cc3sc(N4CCCCC4)nc13)OCCO2,65.8% (active)

row,Structure (SMILES),cell killing (% activity)
1,O=c1oc(/C=C/c2ccccc2)nc2ccccc12,53% [at 5 µM] (active)
2,Cc1nonc1C(=O)N/N=C/c1ccc(O)cc1,-5.1%
3,CCCCSc1nnc2c(n1)OC=Nc1ccccc1-2,11.9%
4,Cc1ccccc1NC(=S)N(CCCN1CCOCC1)Cc1cccs1,8.5%
5,COC(=O)c1ccc(COc2cc([N+](=O)[O-])cc3cccnc23)cc1,-4.2%
6,Cc1ccnc(NC(=O)c2ccoc2C)c1,0%
7,O=c1oc(-c2ccccc2NS(=O)(=O)c2ccc(Cl)cc2)nc2ccccc12,-12.7%
8,O=C(CCN1C(=O)C2C3C=CC(C3)C2C1=O)Oc1ccc2ccccc2c1 (stereo unspecified),9.1%
9,Cc1ccnc(NC(=O)Cn2ccc([N+](=O)[O-])n2)c1,-4.4%
10,S=c1[nH]nc(-c2ccco2)n1/N=C/c1ccccc1,8%
11,CC12C(=O)N(c3ccccc3)C(=O)C1C(c1ccccc1)N1CCCN12 (stereo unspecified),8.2%
12,Cc1n[nH]c(=O)nc1N/N=C/c1cccs1,12.1%
13,O=c1oc2ccccc2cc1-c1cn(-c2ccccc2)c(=S)[nH]1,57.2% (active)
14,Cn1c(=NC(=O)CSCC(=O)N2CCCCC2)sc2ccccc21,21.3%
15,O=C(Nc1ccccc1)C1CC(=O)n2c(nc3ccccc32)N1 (stereo unspecified),1.1%
16,Cc1c(C2=CCN(S(=O)(=O)c3ccc(Cl)cc3)CC2)c2ccccc2n1C,31.7%
17,COc1ccc(C(=O)Nc2ccccc2C(=O)N/N=C/c2ccc(O)c(OC)c2)cc1,96.7% [at 5 µM] (active)
18,C=CCN(C(=O)Nc1ccc2c(c1)nc(C)n2C)c1ccccc1,14.1%
19,COc1ccc(Cl)cc1NC(=O)Cn1nc(-c2ccc(C)cc2)n(C)c1=S,14.2%
20,CN1C(=O)/C(=C/C=C2\SCCN2C)OC1=S,7.1%
21,Cc1ccc(-c2cn3cc(C)ccc3n2)cc1,86.4% [at 5 µM] (active)
22,CC(NC(=O)CCC(=O)N1CCN(S(=O)(=O)c2ccc(Cl)cc2)CC1)c1ccccc1 (stereo unspecified),16.9%
23,Cc1ccc2nsnc2c1S(=O)(=O)N1CCCC1C(=O)O (stereo unspecified),13.9%
24,Cc1ccc(SCC(=O)c2sc(-c3ccccc3)nc2C)cc1,8.5%

row,Structure (SMILES),cell killing (% activity)
1,Cc1ccc(NC(=O)CCC(=O)N/N=C/c2ccco2)c(C)c1,5.1%
2,Cc1csc(SCC(=O)Nc2sccc2C#N)n1,10.6%
3,COc1ccccc1CNC(=O)c1ccc(SC)cc1OC,16.9%
4,COc1ccc(-c2cn3ccsc3n2)cc1,46.2%
5,COc1cc(SC)ccc1C(=O)Nc1nc(C)cs1,96% [at 5 µM] (active)
6,Cc1c(C(=O)c2cccc([N+](=O)[O-])c2)c2ccccn2c1CCC#N,33.6%
7,Cc1cccc(NC(=O)C2CC(=O)OC23CCCC3)c1 (stereo unspecified),-2.2%
8,CCn1cc(CN2CCCC(CNS(=O)(=O)Cc3ccccc3)C2)cn1 (stereo unspecified),14.8%
9,COc1ccc(-c2cn3cccnc3n2)cc1,13.9%
10,Cc1ccc(-c2cc(C(=O)N/N=C/C=C/c3ccco3)c3ccccc3n2)cc1C,55.7% [at 5 µM] (active)
11,O=C(O)/C=C/c1cn(-c2ccccc2)nc1-c1cccs1,15.1%
12,Brc1ccc2nc(N3CCCC3)sc2c1,-2.5%
13,COc1cccc(CC(=O)Nc2ccc(-c3csc(C)n3)cc2)c1,2.3%
14,COc1cccc(/C=C/c2ccc3ccccc3n2)c1OC(C)=O,70.3% [at 5 µM] (active)
15,NS(=O)(=O)c1cccnc1Nc1cccc(Cl)c1,23%
16,CN(C)/C=C(/C(=O)c1ccc(Cl)c(Cl)c1)c1nnnn1-c1ccccc1,10.3%
17,N#C/C(=C\C1=C(N2CCOCC2)C(=C\c2ccccc2)/CC1)C(=O)Nc1ccccc1F,3.4%
18,Cc1ccc(/C=N/NC(=O)CSc2ccccn2)o1,28%
19,CCOC(=O)c1sc(NC(=O)CSc2nc3c(c(=O)n2-c2ccccc2)SCC3)c(C(=O)OCC)c1C,5.5%
20,COc1cc(C2C(N3C(=O)c4ccccc4C3=O)C(=O)N2c2ccc(C)c(C)c2)cc(OC)c1OC (stereo unspecified),0.4%
21,CCOC(=O)C1=C(c2ccc(OC)cc2)C(=O)c2ccccc2C1=O,23.5%
22,COc1ccc(CNC(=O)C(Cc2ccccc2)n2cccc2)cc1 (stereo unspecified),-1.5%
23,O=C(COC(=O)Cc1ccc(Br)cc1)Nc1c(F)c(F)c(F)c(F)c1F,17%
24,Oc1ccc(-c2[nH]ncc2-c2nc3ccccc3s2)c(O)c1,14.3%

row,Structure (SMILES),cell killing (% activity)
1,CCOc1cccc(/C=C/c2ccc3ccccc3n2)c1OC(C)=O,49.3%
2,COc1ccc(C2=Nc3cc(C)ccc3OC2)cc1,52.1% (active)
3,CCC(C)N1C(=S)SC(C)(C)C1N(O)C(=O)NC1CCCCC1 (stereo unspecified),13.9%
4,CC[C@@H](C)[C@@H](C(=O)N1CCN(C(=O)OC(C)(C)C)CC1)n1cc(CCC(=O)O)nn1,19%
5,O=C(c1ccc(F)cc1)n1cc(C(=S)N2CCOCC2)c2ccccc21,21%
6,COc1ccc(-c2cn3ccc(C)cc3n2)cc1,89% [at 5 µM] (active)
7,Clc1cccc(-c2nc(NCC3CCCO3)c3ccccc3n2)c1 (stereo unspecified),-5.4%
8,Cc1cc(=O)oc2c(C(=O)c3ccccc3)c(OCC(N)=O)ccc12,6.8%
9,COc1ccc2cc(-c3[nH]ncc3CNCCn3nc(C)cc3C)ccc2c1,0.6%
10,CCOC(=O)c1cc(C)nc(S(C)(=O)=O)c1C#N,19.4%
11,Cn1c(CC2Sc3ccccc3NC2=O)nnc1SCC(=O)c1ccc(Cl)cc1 (stereo unspecified),5.2%
12,Cc1cccc(C2c3[nH]c4ccccc4c3CCN2C(=O)c2cc(-c3cccn3C)n[nH]2)n1 (stereo unspecified),-11.4%
13,CC(=O)c1sc(NC(=O)c2ccc(C)cc2)nc1C,56.3% [at 5 µM] (active)
14,O=C(CSc1nnc(C2CC2)n1Cc1ccccc1)Nc1cccnc1Cl,9.8%
15,Cn1c(-c2ccco2)nc2cc3ccccc3cc21,89.2% [at 5 µM] (active)
16,c1ccc(-c2nc(NCc3ccco3)c3ccccc3n2)cc1,6.1%
17,O=C(Oc1ccccc1)c1ccc2nccnc2c1,25.8%
18,COCCNC(=O)/C(C#N)=C/c1cccc(OCc2ccccc2)c1,6.3%
19,O=C(NCc1ccccn1)c1cc(-c2ccccc2Cl)on1,24.5%
20,Clc1ccc2nc(-c3ccccc3)nc(C(Cl)Cl)c2c1,79.2% [at 5 µM] (active)
21,COc1ccc(/C(C)=N/N2CCOCC2)c(O)c1,-10.1%
22,Cc1nc(-c2ccc(Cl)cc2)sc1C(=O)CBr,11.1%
23,NS(=O)(=O)c1ccc(NC(=S)Nc2ccc(Br)c(Cl)c2)cc1,12%
24,Cn1c(=NC(=O)CSCC(=O)N2CCOCC2)sc2ccccc21,11.5%
